Results published in PubChem BioAssay AID1159580 (chemical genetic matrix, 2015).
Several values for one entry are separate records, joined by “and”; a condition that tells them apart may be missing. Equal entries are not always repeated. About 2,000 (36%) of roughly 5,500 compounds were called active. Roughly 18% stayed inconclusive and do not appear here. Cut-off read from the data, not from the text of the source: active = normalized growth mostly below about 0.91 (no sharp cut-off); inconclusive = no clear call, values can overlap the other calls; inactive = mostly above about 0.92. The list shows a part of the results.

Experiment: chemical genetic growth profiling, strain panel (AID 1159580);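 note: tested at 20 µM; growth read once vehicle control cultures reached saturation at 30 °C; 1 = growth at the plate median or of vehicle wells; lower values mean less growth of the strain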
Conditions: growth OD

Measured: normalized growth

NC(N)=Nc1nc(CSCCC(N)=NS(N)(=O)=O)cs1
inactive: S. cerevisiae deletion strains, locus YKL009W, strain mrt4, stronger effect = lower value 1.04 | S. cerevisiae deletion strains, locus YKL068W, stronger effect = lower value 1.01 | S. cerevisiae deletion strains, locus YKL085W, strain MDH1 (second series), stronger effect = lower value 0.987 | S. cerevisiae deletion strains, locus YKL085W, strain MDH1, stronger effect = lower value 0.987 | S. cerevisiae deletion strains, locus YKL160W, strain elf1, stronger effect = lower value 0.974 | S. cerevisiae deletion strains, locus YKL190W, strain CNB1, stronger effect = lower value 1 | S. cerevisiae deletion strains, locus YKR001C, strain vps1, stronger effect = lower value 1.01 | S. cerevisiae deletion strains, locus YKR026C, strain gcn3, stronger effect = lower value 0.981 | S. cerevisiae deletion strains, locus YKR091W, strain srl3, stronger effect = lower value 0.97 | S. cerevisiae deletion strains, locus YLL001W, strain dnm1, stronger effect = lower value 0.933 | S. cerevisiae deletion strains, locus YLL026W, stronger effect = lower value 0.992 | S. cerevisiae deletion strains, locus YLL041C, strain sdh2, stronger effect = lower value 0.995 | S. cerevisiae deletion strains, locus YLR027C, strain aat2, stronger effect = lower value 0.987 | S. cerevisiae deletion strains, locus YLR039C, strain RIC1, stronger effect = lower value 0.979 | S. cerevisiae deletion strains, locus YLR058C, strain SHM2, stronger effect = lower value 1.02 | S. cerevisiae deletion strains, locus YLR102C, strain apc9, stronger effect = lower value 1.01 | S. cerevisiae deletion strains, locus YLR113W, strain HOG1, stronger effect = lower value 0.97 | S. cerevisiae deletion strains, locus YLR221C, strain rsa3, stronger effect = lower value 0.99 | S. cerevisiae deletion strains, locus YLR258W, strain gsy2, stronger effect = lower value 0.998 | S. cerevisiae deletion strains, locus YLR262C, strain YPT6 (second series), stronger effect = lower value 0.961 | S. cerevisiae deletion strains, locus YLR262C, strain YPT6, stronger effect = lower value 0.979 | S. cerevisiae deletion strains, locus YLR268W, strain sec22, stronger effect = lower value 1.05 | S. cerevisiae deletion strains, locus YLR320W, strain mms22, stronger effect = lower value 1.01 | S. cerevisiae deletion strains, locus YLR330W, strain CHS5, stronger effect = lower value 0.996 | S. cerevisiae deletion strains, locus YLR342W, strain FKS1 (second series), stronger effect = lower value 1.02 | S. cerevisiae deletion strains, locus YLR342W, strain FKS1, stronger effect = lower value 0.983 | S. cerevisiae deletion strains, locus YLR357W, strain rsc2, stronger effect = lower value 1.04 | S. cerevisiae deletion strains, locus YLR370C, strain arc18, stronger effect = lower value 0.972 | S. cerevisiae deletion strains, locus YLR371W, strain rom2, stronger effect = lower value 1.01 | S. cerevisiae deletion strains, locus YLR384C, strain iki3, stronger effect = lower value 0.963 | S. cerevisiae deletion strains, locus YLR418C, strain cdc73, stronger effect = lower value 0.999 | S. cerevisiae deletion strains, locus YML016C, strain PPZ1, stronger effect = lower value 0.997 | S. cerevisiae deletion strains, locus YML032C, strain rad52, stronger effect = lower value 1.02 | S. cerevisiae deletion strains, locus YML120C, strain ndi1, stronger effect = lower value 0.977 | S. cerevisiae deletion strains, locus YML124C, strain tub3, stronger effect = lower value 1 | S. cerevisiae deletion strains, locus YMR058W, strain fet3, stronger effect = lower value 0.991 | S. cerevisiae deletion strains, locus YMR078C, strain ctf18, stronger effect = lower value 1.02 | S. cerevisiae deletion strains, locus YMR125W, strain sto1, stronger effect = lower value 0.956 | S. cerevisiae deletion strains, locus YMR129W, stronger effect = lower value 0.99 | S. cerevisiae deletion strains, locus YMR205C, strain PFK2, stronger effect = lower value 0.988 | S. cerevisiae deletion strains, locus YMR223W, strain ubp8, stronger effect = lower value 1.01 | S. cerevisiae deletion strains, locus YMR231W, strain pep5, stronger effect = lower value 0.971 | S. cerevisiae deletion strains, locus YMR263W, strain SAP30, stronger effect = lower value 1.01 | S. cerevisiae deletion strains, locus YMR307W, strain GAS1, stronger effect = lower value 0.95 | S. cerevisiae deletion strains, locus YNL067W, strain RPL9B, stronger effect = lower value 1.01 | S. cerevisiae deletion strains, locus YNL071W, strain lat1, stronger effect = lower value 0.996 | S. cerevisiae deletion strains, locus YNL128W, strain TEP1, stronger effect = lower value 1.01 | S. cerevisiae deletion strains, locus YNL153C, strain GIM3, stronger effect = lower value 1.01 | S. cerevisiae deletion strains, locus YNL175C, strain NOP13, stronger effect = lower value 1.01 | S. cerevisiae deletion strains, locus YNL183C, strain NPR1, stronger effect = lower value 0.931 | S. cerevisiae deletion strains, locus YNL197C, strain WHI3, stronger effect = lower value 1.01 | S. cerevisiae deletion strains, locus YNL209W, strain ssb2, stronger effect = lower value 0.993 | S. cerevisiae deletion strains, locus YNL224C, strain SQS1, stronger effect = lower value 0.986 | S. cerevisiae deletion strains, locus YNL233W, strain BNI4, stronger effect = lower value 1.01 | S. cerevisiae deletion strains, locus YNL248C, strain rpa49, stronger effect = lower value 0.994 | S. cerevisiae deletion strains, locus YNL250W, strain rad50, stronger effect = lower value 1 | S. cerevisiae deletion strains, locus YNL271C, strain bni1, stronger effect = lower value 1.01 | S. cerevisiae deletion strains, locus YNL298W, strain CLA4, stronger effect = lower value 1.02 | S. cerevisiae deletion strains, locus YNL307C, strain MCK1, stronger effect = lower value 1.01 | S. cerevisiae deletion strains, locus YNL322C, strain KRE1 (second series), stronger effect = lower value 0.963 | S. cerevisiae deletion strains, locus YNL322C, strain KRE1, stronger effect = lower value 1 and 1.01 | S. cerevisiae deletion strains, locus YNR049C, strain mso1, stronger effect = lower value 0.972 | S. cerevisiae deletion strains, locus YNR052C, strain pop2, stronger effect = lower value 1.02 | S. cerevisiae deletion strains, locus YOL006C, strain TOP1, stronger effect = lower value 1.06 | S. cerevisiae deletion strains, locus YOL012C, strain htz1 0.851 | S. cerevisiae deletion strains, locus YOL147C, strain pex11, stronger effect = lower value 1.01 | S. cerevisiae deletion strains, locus YOR001W, strain rrp6, stronger effect = lower value 0.972 | S. cerevisiae deletion strains, locus YOR061W, strain CKA2, stronger effect = lower value 1 | S. cerevisiae deletion strains, locus YOR069W, strain VPS5, stronger effect = lower value 1.01 | S. cerevisiae deletion strains, locus YOR070C, strain gyp1, stronger effect = lower value 0.982 | S. cerevisiae deletion strains, locus YOR080W, strain dia2, stronger effect = lower value 0.97 | S. cerevisiae deletion strains, locus YOR083W, strain WHI5 (second series), stronger effect = lower value 0.992 | S. cerevisiae deletion strains, locus YOR083W, strain WHI5, stronger effect = lower value 0.965 | S. cerevisiae deletion strains, locus YOR106W, strain vam3, stronger effect = lower value 0.96 | S. cerevisiae deletion strains, locus YOR136W, strain idh2, stronger effect = lower value 1 | S. cerevisiae deletion strains, locus YOR144C, strain elg1, stronger effect = lower value 1.01 | S. cerevisiae deletion strains, locus YOR184W, strain ser1, stronger effect = lower value 1 | S. cerevisiae deletion strains, locus YOR231W, strain MKK1, stronger effect = lower value 0.959 | S. cerevisiae deletion strains, locus YOR265W, strain rbl2, stronger effect = lower value 0.986 | S. cerevisiae deletion strains, locus YOR270C, strain vph1, stronger effect = lower value 0.966 | S. cerevisiae deletion strains, locus YOR290C, strain snf2, stronger effect = lower value 1 | S. cerevisiae deletion strains, locus YOR316C, strain cot1, stronger effect = lower value 1 | S. cerevisiae deletion strains, locus YPL051W, strain arl3, stronger effect = lower value 0.99 | S. cerevisiae deletion strains, locus YPL055C, strain LGE1, stronger effect = lower value 0.97 | S. cerevisiae deletion strains, locus YPL078C, strain atp4, stronger effect = lower value 0.968 | S. cerevisiae deletion strains, locus YPL106C, strain sse1, stronger effect = lower value 0.999 | S. cerevisiae deletion strains, locus YPL240C, strain hsp82, stronger effect = lower value 1 | S. cerevisiae deletion strains, locus YPL241C, strain CIN2, stronger effect = lower value 0.997 and 1.01 | S. cerevisiae deletion strains, locus YPL256C, strain CLN2, stronger effect = lower value 0.961 | S. cerevisiae deletion strains, locus YPR119W, strain clb2, stronger effect = lower value 1 | S. cerevisiae deletion strains, locus YPR141C, strain kar3, stronger effect = lower value 1 | S. cerevisiae deletion strains, locus YPR163C, strain tif3, stronger effect = lower value 1.02 | S. cerevisiae deletion strains, locus YPR167C, strain met16, stronger effect = lower value 1.01 | S. cerevisiae deletion strains, strain wtn01, stronger effect = lower value 1.02 | S. cerevisiae strains, strain wild type, stronger effect = lower value 1
